Anthrax LF prot: inhibitors of Bacillus anthracis lethal factor protease; P15917; multiplex microsphere protease cleavage assay, LF; inhibition, % at 10 µM; hit rate 0.12% among 360,000; also: plate controls were buffer without enzyme for full effect and enzyme alone for no effect
BoNT-A LC inh2: BoNT A light chain protease inhibition | multiplex microsphere protease substrate cleavage, flow cytometry | AID 588499 | hit rate 0.17% among 360,000 | inhibition, % at 10 µM; also: plate controls were buffer without enzyme for full effect and enzyme alone for no effect
Autofluor counter: counter-screen for toxin protease inhibitors: compound fluorescence. compound autofluorescence counterscreen, microsphere flow cytometry; stronger effect = higher value. hit rate 3.1% among 360,000. fluorescence intensity (test concentration not listed); in the data active = fluorescence intensity above about 16000; inconclusive = no clear call, values can overlap the other calls
BoNT F protease: BoNT F light chain protease inhibition | inhibition, % at 10 µM | Multiplex microsphere protease cleavage assay, flow cytometry | hit rate 0.22% among 360,000 | AID 588497; in the data active = inhibition above about 35%, passing the limit was not always enough; inconclusive = no clear call, values can overlap the other calls; also: plate controls were buffer without enzyme for full effect and enzyme alone for no effect
FBA Mtb inh: inhibitors of M. tuberculosis fructose-bisphosphate aldolase; inhibition, % at 1 µM; P9WQA3; purified M. tuberculosis FBA, fluorescence read-out; AID 588726; hit rate 2.3% among 360,000; in the data active = inhibition above about 27%;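 also: 0% = vehicle and 100% = reference inhibitor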
Target sequence (P9WQA3 whole entry, looked up): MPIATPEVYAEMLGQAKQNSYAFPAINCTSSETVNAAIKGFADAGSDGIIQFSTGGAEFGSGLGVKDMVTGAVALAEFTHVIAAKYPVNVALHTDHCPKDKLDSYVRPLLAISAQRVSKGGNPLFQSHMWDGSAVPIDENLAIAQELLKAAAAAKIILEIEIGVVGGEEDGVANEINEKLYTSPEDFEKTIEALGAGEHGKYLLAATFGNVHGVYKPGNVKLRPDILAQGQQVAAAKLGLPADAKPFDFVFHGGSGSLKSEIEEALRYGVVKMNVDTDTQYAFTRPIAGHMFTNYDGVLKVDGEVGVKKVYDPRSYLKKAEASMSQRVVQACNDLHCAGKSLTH
GDH-TPI counter: counter-screen for M. tuberculosis FBA inhibitors: GDH-TPI coupled enzymes | GDH-TPI coupled enzyme counterscreen, NADH absorbance | inhibition, % at 4.8 µM | hit rate 1.2% among 360,000 | AID 588335; in the data active = inhibition above about 30%;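 also: 0% = DMSO wells and 100% = wells lacking the enzyme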
* hit, by the source's call. Most compounds without a hit are left out; they make up all but 6.7% or so of the library. Rule as the data show it, unless noted: active = inhibition above about 30%; inconclusive = no clear call, values can overlap the other calls; inactive = below that.

Screening O=C(Oc1cccc2c(OC(=O)N3CCCC3)cccc12)N1CCCC1 returned Anthrax LF prot -7.0, BoNT-A LC inh2 -0.1, Autofluor counter 2371, BoNT F protease 3.1, FBA Mtb inh 3.2 and GDH-TPI counter -3.5.
`Nc1c(C(=O)NC23CC4CC(CC(C4)C2)C3)sc2nc3c(c(C(F)(F)F)c12)CCC3` gave Anthrax LF prot -1.6, BoNT-A LC inh2 inconclusive, Autofluor counter 24363*, BoNT F protease -2.7, FBA Mtb inh -0.7 and GDH-TPI counter -0.7.
Screening O=c1oc2ccccc2c(N2CCCCC2)c1CN1CCCC1 returned Anthrax LF prot -3.0, BoNT-A LC inh2 1.2, Autofluor counter 10748, BoNT F protease -2.3, FBA Mtb inh -0.9 and GDH-TPI counter 6.1.
Screening Cc1onc(-c2ccccc2Cl)c1C(=O)O/N=C(\N)c1ccccc1 returned Anthrax LF prot -8.2, BoNT-A LC inh2 -40.3, Autofluor counter 16593*, BoNT F protease -62.9, FBA Mtb inh -1.0 and GDH-TPI counter 1.3.
For CCOC(=O)CC(=O)CSc1nc(N)c(C#N)c(-c2ccc(Cl)cc2)c1C#N the results were Anthrax LF prot -3.9, BoNT-A LC inh2 -2.2, Autofluor counter 16851*, BoNT F protease -3.8, FBA Mtb inh 8.6 and GDH-TPI counter 22.8.
`Cc1ccc(S(=O)(=O)N2CCN(C(=O)CN3CCOCC3)C2C(C)C)cc1` (stereo not drawn) gave Anthrax LF prot 2.5, BoNT-A LC inh2 1.6, Autofluor counter 22471*, BoNT F protease -0.5, FBA Mtb inh -0.1 and GDH-TPI counter 12.4.
`Cc1ccnc(NC(=O)/C=C/c2cccs2)c1` gave Anthrax LF prot 0.5, BoNT-A LC inh2 0.0, Autofluor counter 2535, BoNT F protease 6.1, FBA Mtb inh 6.4 and GDH-TPI counter 30.7*.
`COc1ccc(S(=O)(=O)NN=C2CCCCC2)cc1` gave Anthrax LF prot -4.1, BoNT-A LC inh2 -0.4, Autofluor counter 10962, BoNT F protease -5.3, FBA Mtb inh 0.6 and GDH-TPI counter -6.7.
`Cc1cc(NN)nc(NS(=O)(=O)c2ccccc2)n1` gave Anthrax LF prot 2.6, BoNT-A LC inh2 -0.4, Autofluor counter 4273, BoNT F protease -0.9, FBA Mtb inh -2.5 and GDH-TPI counter 0.0.
`CN1CCC(=NNC(=O)C(=O)NCc2ccccc2)CC1` gave Anthrax LF prot 1.9, BoNT-A LC inh2 -1.0, Autofluor counter 10744, BoNT F protease -3.7, FBA Mtb inh 1.0 and GDH-TPI counter -5.7.
`Cc1ccc(NC(=O)c2cnccn2)c(OC(F)F)c1` gave Anthrax LF prot -0.8, BoNT-A LC inh2 -0.3, Autofluor counter 11270, BoNT F protease -0.2, FBA Mtb inh -0.1 and GDH-TPI counter -7.1.
For CC(=O)/C(=C/Nc1ccc(Oc2ccccc2)cc1)c1ccccc1 the results were Anthrax LF prot -3.1, BoNT-A LC inh2 -0.5, Autofluor counter 2197, BoNT F protease -2.4, FBA Mtb inh 0.4 and GDH-TPI counter 7.5.
Screening Cc1cccc(NC(=O)CCc2c(C)nc3ncnn3c2C)n1 returned Anthrax LF prot -7.7, BoNT-A LC inh2 0.5, Autofluor counter 4262, BoNT F protease 23.1, FBA Mtb inh 4.2 and GDH-TPI counter 1.9.
`COc1ccccc1NS(=O)(=O)c1cccc(C(=O)N/N=C/c2ccccc2OCC(=O)O)c1` gave Anthrax LF prot 1.0, BoNT-A LC inh2 0.4, Autofluor counter 3862, BoNT F protease -0.3, FBA Mtb inh -2.7 and GDH-TPI counter 10.6.
`CCOC(=O)C1CCN(C(=O)CN(c2ccc3c(c2)OCCO3)S(C)(=O)=O)CC1` gave Anthrax LF prot -9.6, BoNT-A LC inh2 -0.6, Autofluor counter 22882*, BoNT F protease -0.4, FBA Mtb inh 1.0 and GDH-TPI counter 13.0.
Screening COc1cc(OC)c(/C=N/NC(N)=S)cc1Br returned Anthrax LF prot 1.3, BoNT-A LC inh2 -1.0, Autofluor counter 2517, BoNT F protease -0.8, FBA Mtb inh -0.6 and GDH-TPI counter 34.7*.
Screening CCn1c(C)nc2cc(C(=O)N/N=C/c3ccc(OC)c(O)c3)ccc21 returned Anthrax LF prot -0.4, BoNT-A LC inh2 1.0, Autofluor counter 2202, BoNT F protease -2.5, FBA Mtb inh -0.7 and GDH-TPI counter 38.9*.
For Cc1c(Cl)cccc1NC(=O)Cn1c(CCC(=O)O)ccc1-c1ccccc1 the results were Anthrax LF prot -12.1, BoNT-A LC inh2 -1.5, Autofluor counter 4011, BoNT F protease 48.3*, FBA Mtb inh 2.3 and GDH-TPI counter 0.4.
For CCCCCC1NC(=O)NC1CCCCCC(=O)O (stereo not drawn) the results were Anthrax LF prot 1.3, BoNT-A LC inh2 7.3, Autofluor counter 18045*, BoNT F protease 11.3, FBA Mtb inh -2.8 and GDH-TPI counter 3.6.
`COCC(=O)N(C)[C@H]1C[C@H]2c3[nH]c4ccccc4c3CCN2C(=O)[C@H]1[C@H](C)O` gave Anthrax LF prot 0.7, BoNT-A LC inh2 0.4, Autofluor counter 3540, BoNT F protease 1.9, FBA Mtb inh 12.1 and GDH-TPI counter -3.1.
For CCNc1nc(Cl)nc(NC(C)C)n1 the results were Anthrax LF prot -0.4, BoNT-A LC inh2 -0.3, Autofluor counter 2175, BoNT F protease -1.4, FBA Mtb inh -2.4 and GDH-TPI counter -2.9.
For COc1ccc2c(c1)C1=NN(/C(C)=C\C(C)=O)C(c3ccccc3)C1CC2 (stereo not drawn) the results were Anthrax LF prot 5.8, BoNT-A LC inh2 3.0, Autofluor counter 21972*, BoNT F protease -4.2, FBA Mtb inh 2.6 and GDH-TPI counter 5.7.
For COc1ccc(/C=N/Nc2nonc2N)cc1OC the results were Anthrax LF prot -3.1, BoNT-A LC inh2 0.1, Autofluor counter 4552, BoNT F protease 7.5, FBA Mtb inh 2.6 and GDH-TPI counter 24.1.
COc1ccc(/C=C/C(=O)NC(=S)Nc2ccc(S(=O)(=O)Nc3nccnc3OC)cc2)cc1 was read as Anthrax LF prot -4.8, BoNT-A LC inh2 0.5, Autofluor counter 7240, BoNT F protease -3.6, FBA Mtb inh 0.4 and GDH-TPI counter 49.3*.
For Cc1ccc(C(=O)Nc2cc(=O)n(C)c(=O)n2C)o1 the results were Anthrax LF prot -2.2, BoNT-A LC inh2 inconclusive, Autofluor counter 22513*, BoNT F protease -0.4, FBA Mtb inh -3.2 and GDH-TPI counter 32.5*.
`N#Cc1nc(Cc2ccccc2)oc1N1CCC(C(N)=O)CC1` gave Anthrax LF prot 0.1, BoNT-A LC inh2 -0.3, Autofluor counter 3121, BoNT F protease 6.5, FBA Mtb inh -2.0 and GDH-TPI counter 2.3.
For COc1ccc(CC(=O)N/N=C/c2ccc(-c3ccc(F)cc3)o2)cc1OC the results were Anthrax LF prot 6.6, BoNT-A LC inh2 -1.0, Autofluor counter 5639, BoNT F protease -1.2, FBA Mtb inh 0.3 and GDH-TPI counter 45.1*.
`CCc1c(C(=O)Nc2ccncc2)csc1C` gave Anthrax LF prot -7.3, BoNT-A LC inh2 -0.7, Autofluor counter 23043*, BoNT F protease -1.9, FBA Mtb inh 0.2 and GDH-TPI counter 6.2.
For Cc1cccc(Sc2c([N+](=O)[O-])ncn2C)c1 the results were Anthrax LF prot 1.3, BoNT-A LC inh2 -0.3, Autofluor counter 23323*, BoNT F protease -0.6, FBA Mtb inh 4.8 and GDH-TPI counter 22.4.
